Bioassay records as filed in PubChem.
OvCa metastasis: ovarian cancer metastasis inhibition, 3D TME model | SKOV3ip1-GFP adhesion/invasion on 3D omental model, fluorescence | Potency, µM (series often up to 45.8 µM), usual class: inhibitors | hit rate 0.1% among 46,000; note: nearly all actives have a fitted effect of over 65% in size
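qHTS, 4-pt dose (0.36-46 umol/L); SKOV3ip1-GFP, 1,200 cells/well, no FBS; primary omental fibroblast/mesothelial co-culture 48 h pre-grown; 2 h RT + 16 h 37 C; PBS wash, 4% PFA; GFP count 488/509 nm.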
GALC G270D up: enhancers of human galactocerebrosidase G270D mutant activity in cells. Potency, µM (highest dose often 57.5 µM), usual class: activators. hit rate 0.1% among 45,000. 145M-Twi-hGALC-G270D cells (Twitcher mouse brain line with human GALC G270D), HMU-beta-Gal fluorescence, 48 h. P54803; note: nearly all actives have a fitted effect of over 65% in size
Target sequence (P54803 whole entry G286D): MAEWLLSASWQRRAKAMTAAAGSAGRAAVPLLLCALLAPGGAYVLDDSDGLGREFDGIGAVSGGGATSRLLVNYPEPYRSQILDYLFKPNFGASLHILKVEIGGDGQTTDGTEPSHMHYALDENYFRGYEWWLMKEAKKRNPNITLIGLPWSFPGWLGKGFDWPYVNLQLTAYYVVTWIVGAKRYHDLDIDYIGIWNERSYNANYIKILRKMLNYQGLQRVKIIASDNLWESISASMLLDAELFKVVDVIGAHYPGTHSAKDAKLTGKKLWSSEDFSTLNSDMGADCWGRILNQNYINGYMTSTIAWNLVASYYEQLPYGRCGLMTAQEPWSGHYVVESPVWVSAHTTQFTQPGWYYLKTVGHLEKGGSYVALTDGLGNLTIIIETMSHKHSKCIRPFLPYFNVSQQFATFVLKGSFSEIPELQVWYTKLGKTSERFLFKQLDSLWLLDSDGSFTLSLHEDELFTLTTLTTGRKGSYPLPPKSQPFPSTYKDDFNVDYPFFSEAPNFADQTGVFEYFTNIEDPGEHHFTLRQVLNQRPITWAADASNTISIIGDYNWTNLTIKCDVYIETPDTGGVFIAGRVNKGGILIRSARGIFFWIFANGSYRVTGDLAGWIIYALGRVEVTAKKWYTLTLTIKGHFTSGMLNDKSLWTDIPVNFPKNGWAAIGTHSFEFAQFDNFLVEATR
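Brain-derived Twitcher mouse 145M-Twi cells stably expressing human GALC-G270D or wild-type GALC, treated live, then residual GALC activity read by fluorescence of HMU-b-Gal substrate (0.1 mM final) in citrate-phosphate buffer pH 5.2 with sodium taurocholate. Signal increase indicates enhancement.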
PMP22 txn: modulates PMP22 transcription in S16 Schwann cells; S16 Pmp22-F2sN Schwann cells, FLuc/NLuc coincidence luminescence, 24 h; Potency, µM (series often up to 57.5 µM), usual class: inhibitors; hit rate 2% among 43,000; AID 1508649; active = clear falling dose curves in both reporters; inconclusive = both reporters move, but less clearly or upward; inactive = either reporter flat; the % is the NLuc reporter signal
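S16 Schwann cells carrying FLuc/NLuc coincidence reporter in the Pmp22 3' UTR treated with compound 24 h at 37C; FLuc then NLuc luminescence read sequentially by dual-luciferase reagents.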
mTORC1 inh: inhibitors of mTORC1 signaling in Tsc2-/- p53-/- MEF cells; Tsc2-/- p53-/- MEF, phospho-rpS6 immunofluorescence/PI, 24 h; Potency, µM (highest dose often 38.3 µM), usual class: inhibitors; hit rate 0.78% among 44,000; AID 493208; note: nearly all actives have a fitted effect of over 50% in size
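Compounds act on Tsc2-/-, p53-/- fibroblasts carrying an empty vector for 24 h before fixation and dual staining for phospho-S6 and DNA (propidium iodide). Values are percentages of cells above a rapamycin-defined pS6/PI threshold.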
S16 F2sN tox: S16 Schwann cell cytotoxicity. S16 Pmp22-F2sN Schwann cells (luciferase reporters placed in the Pmp22 gene) viability, CellTiter-Glo, 24 h. Potency, µM (highest dose often 57.5 µM), hits mostly cytotoxic. hit rate 0.48% among 43,000; note: nearly all actives have a fitted effect of over 65% in size
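CellTiter-Glo counter-screen, qHTS, 1536-well. Cells: S16(c9) Pmp22-F2sN, 500-1,000/well in DMEM + 10% FBS. Cpd 23 nL pin transfer, 24 h, 37C/5% CO2. Read: luminescence, CCD imager.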
NLuc sat counter: NanoLuc enzyme inhibition artifact for PMP22 screen; shares compounds with PMP22 txn; Secreted NLuc enzyme (filtered S16 cell medium), Nano-Glo luminescence; Potency, µM (top dose mostly 57.5 µM), hits mostly inhibitors; hit rate 4% among 690; AID 1508638
NLuc Km counter: counter-screen for PMP22 expression modulators: NanoLuc inhibition at Km; hit rate 5% among 690; AID 1508639; secreted NLuc enzyme, coelenterazine luminescence, Km conditions; Potency, µM (series often up to 57.5 µM), hits mostly inhibitors; shares compounds with PMP22 txn
FLuc counter: counter-screen for PMP22 expression modulators: firefly luciferase inhibition | shares compounds with PMP22 txn | purified P. pyralis FLuc, luminescence, 10 min | Potency, µM (series often up to 57.5 µM), usual class: inhibitors | 690 tested, under 10 active | AID 1508640
S16 viab conf: S16 Schwann cell cytotoxicity, confirmatory; shares compounds with PMP22 txn; Potency, µM (highest dose often 57.5 µM), usual class: cytotoxic; S16 Schwann cells viability, CellTiter-Glo ATP luminescence, 24 h; AID 1508641; hit rate 7% among 690
PMP22 txn conf: confirmation of modulators of PMP22 gene transcription in S16 cells; Potency, µM (highest dose often 57.5 µM), usual class: inhibitors; shares compounds with PMP22 txn; S16 Schwann cells Pmp22-F2sN, dual luciferase, 24 h; AID 1508646; hit rate 22% among 690; active = clear falling dose curves in both reporters; inconclusive = both reporters move, but less clearly or upward; inactive = either reporter flat; the % is the FLuc reporter signal
PMP22 HiBiT cnf: confirmation of modulators of rat PMP22 protein expression. shares compounds with PMP22 txn. S16 Schwann cells Pmp22-HiBiT, luminescence, 48 h. Potency, µM (top dose mostly 27.9 µM), usual class: inhibitors. 95 tested, under 10 active
Numbers stand for hits; [ ] = dose if it differs, or a comment. In the library only some 2.6% were active in any assay of this set; here they are far more common. Unless noted, calls come from the whole dose curve; as a rule, active = well fitted curve in the direction sought with a large enough effect; inconclusive = small, poorly fitted or top-dose-only effect, or another doubt; inactive = no such curve, though single readings can be large; an effect the other way counts as inactive or inconclusive.

What do the screens show for `Cn1cnc2c(F)c(Nc3ccc(Br)cc3F)c(C(=O)NOCCO)cc21`?
OvCa metastasis: inactive

How did COc1cc(Nc2ncc3c(n2)-c2ccc(Cl)cc2C(c2c(F)cccc2OC)=NC3)ccc1C(=O)O do in these assays?
OvCa metastasis: inactive

Results for COc1cccc(-n2c(SCC(=O)c3ccc(Cl)cc3)nc3c([nH]c4ccccc43)c2=O)c1 ?
OvCa metastasis: inactive; GALC G270D up: inactive; PMP22 txn: 10µM; mTORC1 inh: inactive; S16 F2sN tox: inconclusive; NLuc sat counter: inactive; NLuc Km counter: inactive; FLuc counter: inactive; S16 viab conf: inconclusive; PMP22 txn conf: 11µM; PMP22 HiBiT cnf: inactive

How did COc1ccc(N2CCN(C(=O)c3c4c(nc5ccccc35)C(=O)N(C3CCCCC3)C4)CC2)cc1 do in these assays?
OvCa metastasis: inactive; GALC G270D up: inactive; PMP22 txn: inactive; mTORC1 inh: inactive; S16 F2sN tox: inactive

How did C[C@H](CCC(=O)O)[C@H]1CC[C@H]2[C@@H]3[C@H](O)C[C@@H]4C[C@H](O)CC[C@]4(C)[C@@H]3CC[C@]12C do in these assays?
OvCa metastasis: inactive

How did O=C(Nc1cccc(-c2nc3ccccc3o2)c1)C(F)(F)F do in these assays?
OvCa metastasis: inconclusive; GALC G270D up: inactive; PMP22 txn: 8µM; mTORC1 inh: inactive; S16 F2sN tox: inconclusive; NLuc sat counter: inconclusive; NLuc Km counter: inconclusive; FLuc counter: inconclusive; S16 viab conf: inactive; PMP22 txn conf: inconclusive

What do the screens show for `COc1ccccc1Nc1c2c(nc3ccc(NC(=O)/C=C/c4cccc(OC)c4OC)cc13)CCCC2`?
OvCa metastasis: inactive; GALC G270D up: inactive; PMP22 txn: 11µM; mTORC1 inh: 4.1µM; S16 F2sN tox: 25µM; NLuc sat counter: inactive; NLuc Km counter: inactive; FLuc counter: inactive; S16 viab conf: inconclusive; PMP22 txn conf: 7.7µM; PMP22 HiBiT cnf: inactive

Results for Cc1cn2cc(C(=O)N(C)CCO)cc(N[C@@H]3CCOc4cccc(C)c43)c2n1 ?
OvCa metastasis: inactive

Results for Cc1ccc(NC(=O)CSc2nc(-c3ccco3)cc(C(F)(F)F)n2)cc1 ?
OvCa metastasis: inactive; GALC G270D up: inactive; PMP22 txn: 2.1µM; mTORC1 inh: inconclusive; S16 F2sN tox: inactive; NLuc sat counter: inactive; NLuc Km counter: inactive; FLuc counter: inactive; S16 viab conf: inactive; PMP22 txn conf: inactive

How did COc1ccc(Nc2nc3c(S(=O)(=O)c4ccc(C)cc4)nnn3c3ccsc23)cc1Cl do in these assays?
OvCa metastasis: inactive; GALC G270D up: inactive; PMP22 txn: 9µM; mTORC1 inh: inactive; S16 F2sN tox: inactive; NLuc sat counter: inactive; NLuc Km counter: inactive; FLuc counter: inactive; S16 viab conf: inconclusive; PMP22 txn conf: inconclusive
